MOR-DOR ag: OPRM1-OPRD1 heterodimerization agonism. P35372+P41143. cells, luminescence. activation, % at 9.3 µM. 340,000 tested, 0.3% active. AID 504326;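 also: 0% = vehicle-treated cells and 100% = reference agonist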
Target sequence (P35372 whole entry, looked up): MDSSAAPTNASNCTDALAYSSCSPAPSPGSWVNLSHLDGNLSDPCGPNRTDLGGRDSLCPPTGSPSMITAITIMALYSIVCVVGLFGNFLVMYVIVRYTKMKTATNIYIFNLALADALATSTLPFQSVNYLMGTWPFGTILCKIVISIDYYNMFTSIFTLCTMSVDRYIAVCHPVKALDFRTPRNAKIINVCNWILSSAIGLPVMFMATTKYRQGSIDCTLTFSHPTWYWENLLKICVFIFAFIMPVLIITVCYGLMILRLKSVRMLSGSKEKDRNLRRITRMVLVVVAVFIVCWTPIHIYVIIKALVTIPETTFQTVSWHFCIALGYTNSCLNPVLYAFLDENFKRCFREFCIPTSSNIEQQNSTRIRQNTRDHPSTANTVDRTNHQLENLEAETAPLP
Target sequence (P41143 whole entry, looked up): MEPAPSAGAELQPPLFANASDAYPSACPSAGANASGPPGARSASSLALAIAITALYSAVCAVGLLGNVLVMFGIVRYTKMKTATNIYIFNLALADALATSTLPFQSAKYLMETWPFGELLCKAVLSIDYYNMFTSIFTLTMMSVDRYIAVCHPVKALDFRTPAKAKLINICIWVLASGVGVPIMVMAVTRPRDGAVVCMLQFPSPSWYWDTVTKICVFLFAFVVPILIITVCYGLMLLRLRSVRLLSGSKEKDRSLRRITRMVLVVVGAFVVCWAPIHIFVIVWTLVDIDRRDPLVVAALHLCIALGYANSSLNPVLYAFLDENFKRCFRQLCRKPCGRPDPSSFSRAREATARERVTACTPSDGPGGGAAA
OPRM1-OPRD1 inv: inverse agonist of human OPRM1-OPRD1 heterodimerization. P35372+P41143. cell-based MOR-DOR heterodimer luminescence, inverse agonism. inhibition, % at 9.3 µM. 340,000 tested, 0.21% active. AID 504357; in the data active = inhibition above about 22%, passing the limit was not always enough;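 also: 0% = cells with DMSO and 100% = wells without cells with DMSO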
HTR5A ag ctr: counter-screen for OPRM1-OPRD1 agonists: human HTR5A agonism; P47898; 340,000 tested, 0.61% active; HTR5A agonist assay, luminescence, cell-based; activation, % at 9.3 µM; in the data active = activation mostly above about 9.5%, no sharp cut-off; inactive = mostly below about 7.6%;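 also: 0% = cells with vehicle only and 100% = reference agonist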
HTR5A inv ag: inverse agonist of human HTR5A in OPRM1-OPRD1 counter-screen; 340,000 tested, 0.083% active; inhibition, % at 9.3 µM; HTR5A cell line, luminescence, inverse agonism; in the data active = inhibition mostly above about 23%, no sharp cut-off; inactive = mostly below about 18%;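 also: 0% = cells with DMSO and 100% = no-cell wells with DMSO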
OPRM1-D1 ag cf: confirmation of human OPRM1-OPRD1 heterodimerization agonists | 830 tested, 45% active | shares compounds with MOR-DOR ag | AID 504904 | activation, % at 9.3 µM | cells, MOR-DOR heterodimerization, luminescence complementation;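 also: 0% = vehicle-treated cells and 100% = reference agonist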
HTR5A ag counter: counter-screen for OPRM1-OPRD1 agonists: human HTR5A agonism | shares compounds with MOR-DOR ag | HTR5A agonist counterscreen, cell luminescence | activation, % at 9.3 µM | 830 tested, 8% active | AID 504905; in the data active = activation above about 17%;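 also: 0% = vehicle-treated cells and 100% = reference agonist response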
Active calls of the source: *; i = inactive; / = not tested or not shown. Rows were chosen to be rich in hits. Some 1.1% of all compounds tested hit in one or more screens of this group. Rule as the data show it, unless noted: active = activation above about 18%; inactive = the rest.

SMILES	MOR-DOR ag	OPRM1-OPRD1 inv	HTR5A ag ctr	HTR5A inv ag	OPRM1-D1 ag cf	HTR5A ag counter
COc1cc2c(cc1OC)CN(C(=O)Nc1ccccc1)CC2	60*	-302	5	-25	2	2
Cc1ccc(C2(O)CN(c3ccccc3)C3=[N+]2CCS3)cc1 (configuration not stated)	77*	-391	2	-5	194*	1
Cc1ccc(/C=N/NC(=O)CSc2nnc(-c3ccc(Cl)cc3)n2-c2ccc(Cl)cc2)o1	37*	-186	11	-32	18	17*
O=C(c1ccc2c(=O)n(C3CCCC3)c(=S)[nH]c2c1)N1CCN(C2CCCCC2)CC1	-1	6	4	-12	/	/
Cc1ccc(-c2noc(CN3CCCCC3)n2)cc1	1	-3	-5	14	/	/
CC(C)(C)C(=O)N1CCC[C@H]1C(O)(c1ccccc1)c1ccccc1	-2	13	-2	-4	/	/
O=C(CCc1nc2ccccc2c(=O)[nH]1)NC1CCN(Cc2ccccc2)CC1	0	1	4	-14	/	/
CCOC(=O)C1(CCOc2ccccc2)CCN(Cc2cnc(SC)nc2)CC1	32*	-155	4	20	2	-2
O=C1CCN(Cc2ccccc2)CCN1[C@H](COc1ccccc1)Cc1ccccc1	25*	-140	5	7	25*	2
Cc1ccc2cc(C(c3nnnn3Cc3ccccc3)N3CCc4ccccc43)c(=O)[nH]c2c1 (configuration not stated)	20*	-108	-3	-10	60*	-1
COc1ccccc1N1C[C@@H]2C[C@@H](c3ccco3)N3CCC[C@@]23C1=O	0	2	-3	8	/	/
CNC(=O)c1ccc(NC(=O)c2cc(S(=O)(=O)N(C)C)ccc2N2CCCC2)cc1	-4	18	-5	11	/	/
COc1ccc(F)cc1CN1CCN(C(=O)CCC(=O)Nc2nnc(C(C)C)s2)CC1	25*	-143	-8	-28	25*	3
COCC(=O)N1CCCC(N(C)CCc2ccc(OC)c(OC)c2)C1 (configuration not stated)	-2	10	3	-12	/	/
CCOC(=O)c1c(NC(=O)CN2CCN(S(=O)(=O)c3cc(Cl)ccc3Cl)CC2)sc(C(=O)N(C)C)c1C	18*	-96	-1	4	12	-1
CN(C)C(CNC(=O)c1cc2ccccc2o1)c1ccco1 (configuration not stated)	22*	-93	5	-12	147*	0
CCOC(=O)N1CCC(NC(=O)CCC(=O)N2CCOc3ccc(C)cc32)CC1	1	-5	1	0	/	/
Cc1cc(C)c(OCCNCc2ccccc2)c(C)c1	2	-7	-2	6	/	/
NC(N)=N/N=C/c1ccc(OCc2ccccc2Cl)cc1	22*	-124	5	-10	7	-4
CC(C)(C)c1csc(N/N=C/c2ccc(O)cc2)n1	18*	-84	-1	4	49*	1
CC(C)(C)c1ccc(OCC(=O)Nc2ccc3c4c(cccc24)C(=O)NC3=O)cc1	19*	-96	-3	-2	0	0
Cc1cccc(C)c1NC(=S)N1CCCN(Cc2ccc(F)cc2)C1	0	1	0	-12	/	/
CC[C@@H](C)[C@H](CNC)NC[C@@H](Cc1cccc2ccccc12)NCCc1cccc(C(F)(F)F)c1	24*	-128	9	-77	-2	2
CCCCCCCCCCOC(=O)Cn1c(COc2ccc(Cl)cc2)[n+](C)c2ccccc21	18*	-94	6	-23	24*	0
CC(C)C(C(=O)OCC(=O)c1cccc([N+](=O)[O-])c1)N1C(=O)[C@@H]2[C@H]3CC[C@H](C3)[C@@H]2C1=O (some centres not stated)	-3	17	4	-9	/	/
SMILES	MOR-DOR ag	OPRM1-OPRD1 inv	HTR5A ag ctr	HTR5A inv ag	OPRM1-D1 ag cf	HTR5A ag counter
C=CCNc1nc(-c2ccc(O)c(C(N)=O)c2)cs1	-1	4	-3	7	/	/
CC(NCCC1(C(C)C)CCOC(C)(C)C1)c1cccs1 (configuration not stated)	-1	7	-2	2	/	/
CN(C)C(CNC(=O)c1cc(S(=O)(=O)N(C)c2ccccc2)ccc1Cl)c1ccccc1 (configuration not stated)	-1	4	6	-17	/	/
Cc1ccc(-c2nn(-c3cccc(F)c3)cc2CNCc2cccnc2)o1	26*	-133	2	-6	0	3
O=C(COC(=O)c1cccnc1)c1ccc(Cl)cc1	-3	17	1	12	/	/
Cc1ccn2cc(-c3cc4ccccc4oc3=O)nc2c1	20*	-102	0	-17	12	5
CC(=O)Nc1ccc(/C(C)=N/NS(=O)(=O)c2ccc(C)cc2)cc1	-1	6	2	-55	/	/
C=CCN1N=C(c2ccc(NC(=O)c3ccccc3)cc2)CSC1=O	55*	-285	3	19	1	-4
COc1ccc(CN2CCC(N(CCc3ccccc3)Cc3ccccc3)CC2)c(OC)c1	107*	i	3	-9	3	7
Cc1ccc(-c2nc3cccnc3s2)cc1NS(=O)(=O)c1ccc2c(c1)OCCO2	0	0	15	-46	/	/
Cc1nc2c(nc1C)C(=O)c1ccccc1C2=O	-2	9	1	-2	/	/
O=C1CNCc2[nH]c3ccccc3c2N1c1ccccc1	0	0	-3	7	/	/
CC(=O)Nc1nonc1NC(C)=O	0	0	-2	6	/	/
c1ccc(CNc2c3ccccc3nc3ccccc23)cc1	22*	-122	-1	5	1	-2
CCOC(=O)c1c(C)[nH]c(=S)c(C#N)c1-c1ccc(OC)cc1	-2	13	-3	6	/	/
Cc1ccc2nc(Cl)c3cc(C(=O)N(CCN(C)C)Cc4ccco4)sc3c2c1	32*	-156	-1	3	1	3
CCn1cc(Cl)c(C(=O)Nc2c(C)nn(Cc3c(F)c(F)c(F)c(F)c3F)c2C)n1	-3	13	-3	8	/	/
C=CC[C@@H](CC(=O)N(CCO)Cc1ccccc1)C(=O)N[C@@H](COC(=O)[C@H](CC=C)CC(=O)OC(C)(C)C)Cc1c[nH]c2ccccc12	26*	-149	4	12	17	4
CC[C@]1(C(=O)OC)[C@H]2C(=O)N(Cc3ccccc3)C(=O)[C@H]2[C@H]2CN=C(SCc3ccc(C)cc3)N21	-1	6	-4	14	/	/
CCN1CCN(c2c(S(=O)(=O)c3ccc(C)c(C)c3)cnc3ccc(F)cc23)CC1	53*	-314	-3	8	12	-3
O=C(O)c1cccc(NC2=C(Cl)C(=O)c3ccccc3C2=O)c1	22*	-143	-1	3	8	3
CCOC(=O)C1(Cc2cccc(F)c2)CCN(Cc2cnn(CC)c2)CC1	68*	-332	1	-16	-3	-9

Compound activity: PubChem, The Scripps Research Institute Molecular Screening Center
